About 4,700 (1.3%) of roughly 370,000 compounds were called active. The sample holds actives, similar compounds and a random draw of the others, so the mix is not that of the screen. Values without a mark were called inactive.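 How the source made its calls: active means inhibition above the plate cutoff, the mean of all test compounds on that plate plus 3 SD (cut at about 35% in these data); inactive means the rest.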
Test: binders of r(CAG) RNA repeats, primary screen, biochemical, fluorescence (AID 651821);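 further: 0% = DMSO alone and 100% = 100 µM mitoxantrone as full dye displacement; higher means more dye released from RNA so lower well fluorescence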
Conditions: r(CAG) RNA repeat, TO-PRO-1 dye displacement fluorescence; at 3 µM; active compounds read high

Compound | inhibition
CN(C)S(=O)(=O)c1cccc(-c2nn(-c3ccccc3)cc2/C=C2\SC(=S)N(CC(=O)O)C2=O)c1 | 63.9% (active)
COc1cc(/C=C2/C(=O)NN(c3cccc(Cl)c3)C2=O)cc(Br)c1O | 64% (active)
O=C(O)c1ccc(NC(=O)c2ccc(COc3ccc(Cl)cc3)o2)cc1 | 22.1%
Cc1ccc(NC(=O)N2c3ccccc3SC2c2ccco2)c(C)c1 (centres undefined) | 5.91%
Cc1cccc(NS(=O)(=O)c2ccc(C)c(C(=O)NCC(c3ccccc3)N(C)C)c2)c1 (centres undefined) | -4.14%
Cc1nnc(NC(=O)Nc2ccc(Cl)c(Cl)c2)s1 | 41.7% (active)
COc1ccc(NC(=O)c2cn(-c3ccccc3)nc2SC)cc1 | 5.53%
Cc1ccc(-c2nc3ccc(Br)cn3c2Cc2ccccc2C(F)(F)F)cc1 | 30.3%
COc1ccc(CNC(=O)CN(Cc2ccccc2Cl)C(=O)c2csnn2)cc1 | 3.39%
COc1ccc(CN(CCN2CCOCC2)C(=O)c2ccc(C)cc2)cc1OC | 1.93%
O=C(Nc1cccc(F)c1)c1coc(=O)c(Br)c1 | 1.62%
COc1ccc(C(=O)CSc2nnc(-c3cnccn3)n2-c2ccc(C)cc2)cc1 | 4.26%
COc1ccc(-n2c(SCC(=O)Nc3ccc(C)c(Cl)c3)nc3ccccc3c2=O)cc1 | 16.1%
CCCCNC(=O)C[C@H]1C(=O)N(Cc2ccc(OC)cc2)C2=CCCC[C@@]21C(=O)OCC | -0.31%
Cc1ccc(C(=O)/C=C/Nc2ccc(S(=O)(=O)Nc3onc(C)c3C)cc2)cc1 | 48.3% (active)
O=S(=O)(c1ccccc1)N1CCC(c2nc3ccccc3o2)CC1 | 0.56%
CC(C)CNc1cccc2c1S(=O)(=O)N(Cc1cn(Cc3ccccc3C(F)(F)F)nn1)Cc1ccccc1O2 | 7.51%
COc1ccc(S[C@]2(C(=O)N(C)C)CC(=O)N(c3ccc(OC)cc3)[C@@H]2c2ccc(OC)cc2)cc1 | 2.57%
Cc1nnc(SCC(=O)Nc2ccc(S(=O)(=O)Nc3ccc(Cl)nn3)cc2)s1 | 16.9%
COCCNc1cc(NCCOC)c([N+](=O)[O-])cc1[N+](=O)[O-] | 1.02%
CC(C)C[C@H](NC(=O)CC1CCCC1)C(=O)N1CCC[C@H]1C(=O)NCc1ccccc1 | -2.39%
Cc1ccc(CSCC(=O)N(C)CC(=O)Nc2cccc(F)c2)cc1 | -1.65%
COc1cc(NS(=O)(=O)c2ccc(NC(=S)NC(=O)c3ccccc3)cc2)nc(OC)n1 | 24.5%
Cc1c(C)c2cc3c4c(oc3c(C)c2oc1=O)CCCC4 | 5.96%
COCc1nnc(NC(=O)CS(=O)(=O)Cc2ccccc2)s1 | 4.38%
CCS(=O)(=O)c1ccc(C(=O)NC)c(Cl)c1Cl | -0.44%
COC(=O)[C@@]12CCCCC=C1N(CCc1ccc(Cl)cc1)C(=O)[C@H]2CC(=O)NCc1ccc(OC)c(OC)c1 | 8.28%

Compound | inhibition
Cc1cc(N2C(=O)C(O)=C(C(=O)c3ccc(C)o3)C2c2ccc(OCc3ccccc3)cc2)no1 (centres undefined) | 49.3% (active)
Cc1ccc(CNC(=O)C2CCN(S(=O)(=O)c3ccc4nc5c(c(C(=O)O)c4c3)CC(C)CC5)CC2)cc1 (centres undefined) | 51.8% (active)
COc1ccc(C(N)c2csc(NC(=O)Nc3cccc(C(F)(F)F)c3)n2)cc1 (centres undefined) | 49.1% (active)
CCOc1ccc(N(CC(=O)Nc2c(C)n(C)n(-c3ccccc3)c2=O)S(=O)(=O)c2ccc(Cl)s2)cc1 | 1.32%
CCCOc1ccc(Cn2c(O)cc(=O)[nH]c2=O)cc1 | 37.6% (active)
CCSc1nnc(SCC(=O)NNC(=O)c2ccccc2F)s1 | 1.18%
Cc1ccc(S(=O)(=O)N2[C@@H](c3ccc(Br)cc3)C(C(=O)O)=C[C@H]2CC2CCCC2)cc1 | 82.8% (active)
O=C(C1CCN(S(=O)(=O)c2ccccc2)CC1)N1CCN(C2CCCCC2)CC1 | 2.76%
NC(=O)c1ncn([C@@H]2O[C@H](C(=O)O)[C@@H](O)[C@H]2O)n1 | 1.22%
CC1(Cc2cccc(C#N)c2)C(=O)Nc2ccc(-c3cccc(C(F)(F)F)c3)cc21 (centres undefined) | 2.77%
CN(Cc1ccc2nsnc2c1)Cc1nc(Cc2cccc(F)c2)no1 | -4.71%
Cc1ccccc1NC(=O)C1CCN(c2ncccn2)CC1 | -0.95%
COC(=O)[C@]12C[C@H](CC(=O)NCCc3ccccc3OC)C(=O)N(Cc3ccco3)C1=C[C@H](C(C)C)O[C@@H]2C1CC1 | 3.46%
COC(=O)[C@]12C[C@H](CC(=O)NCc3ccccc3)C(=O)N(CCC3=CCCCC3)C1=C[C@H](C(C)C)O[C@@H]2C1CC1 | 3.49%
COc1ccccc1C(=O)NC1CCCCN(C(C)C)C1=O (centres undefined) | -0.3%
Cc1ccccc1C(=O)N1CCC(C(=O)Oc2ccc(C#N)cc2)CC1 | -7.52%
CN1[C@H](Cc2ccccc2)COc2cccc(N3CCSCC3)c2S1(=O)=O | 4.7%
Cc1cc(OC(=O)NCCc2ccc(F)cc2)ccc1F | 1.32%
COc1ccc(-c2csc3ncnc(N4CCN(S(=O)(=O)c5cccc(F)c5)CC4)c23)cc1 | 3.79%
CC(C)=CCCC1(C)C=Cc2c(ccc3c2[nH]c2cc(O)c(C)cc23)O1 (centres undefined) | 50.7% (active)
C=CCSc1nsc(NC(=O)Nc2cccc(C(C)=O)c2)n1 | 60.2% (active)
COc1ccc(/C=C(/NC(=O)c2ccco2)C(=O)Nc2ccc(C(C)=O)cc2)cc1 | 1.57%
CN[C@H]1C[C@H]2c3cc(N4CCOCC4)ccc3CCN2C[C@H]1[C@H](C)O | 0.53%
CC(=O)C1=C(C)N(Cc2ccccc2)C(=S)NC1c1cccc(Br)c1 (centres undefined) | 3.69%
O=C(Nc1ccccc1)Nc1nnc(COc2ccccc2F)s1 | 56.5% (active)
Cc1cccc(OCC(=O)NC2CC(C)(C)NC(C)(C)C2)c1 | 0.76%
O=C(CCC1CCN(C(=O)c2cccc(Cl)c2F)CC1)Nc1ccccc1 | -5.06%

Compound | inhibition
Cc1[nH]c2ccc(S(N)(=O)=O)cc2c1C | 2.18%
Cc1ccc2nc(N3C(=O)C(O)=C(C(=O)c4ccco4)C3c3cccc(O)c3)sc2c1 (centres undefined) | 72.6% (active)
Cc1ccc(NC(=S)NNC(=O)CSc2nnc(SCc3ccccc3Cl)s2)cc1 | 47.2% (active)
O=C(C=CC(=O)Nc1ccc(F)cc1F)Nc1ccc(F)cc1F | 0.56%
Cc1ccc(Cc2nnc(SCC(=O)Nc3ccccc3C)[nH]c2=O)cc1 | 15.2%
CCOc1ccc(OCCSc2nc3ccccc3n2CC(=O)O)cc1 | 7.86%
CC1CC(C)CN(S(=O)(=O)c2ccc(C(=O)NN3CCOCC3)cc2)C1 (centres undefined) | -3.03%
O=S1(=O)c2ccc(Br)cc2-n2nncc2CN1Cc1cccc(Cl)c1 | 7.4%
O=C(Nc1ccccc1)Nc1nc2ccccc2s1 | 41.3% (active)
COc1ccc(CN2C(CC(=O)Nc3cccnc3)c3ccc(C(F)(F)F)cc3S2(=O)=O)cc1 (centres undefined) | 1.65%
CCc1ccc(N2CC(C(=O)Nc3ccc(S(=O)(=O)Nc4nccs4)cc3)CC2=O)cc1 (centres undefined) | 50.1% (active)
CC(C)(C)C(c1nc2ccccc2[nH]1)n1c(Cc2csc3ccccc23)nc2ccccc21 (centres undefined) | 6.22%
CCc1ccccc1OCC(=O)Nc1ccc(C)c(S(=O)(=O)N2CCCCCC2)c1 | 3.67%
Cc1ccc(S(=O)(=O)N(C)CC(=O)NCCc2c[nH]c3ccccc23)cc1 | 0.8%
O=C(CCCCCN1C(=O)C2C3C=CC(C3)C2C1=O)Nc1ccccn1 (centres undefined) | 1.49%
N#Cc1c(-c2cccs2)nc(SCC(=O)c2ccc(Br)cc2)[nH]c1=O | 76% (active)
Clc1ccc(-n2c(COc3ccccc3)nnc2SCc2nc3ccccc3[nH]2)cc1 | 2.7%
O=C(NCc1ccccc1)[C@@H]1CCCN1C(=O)[C@H]1CCCN1C(=O)c1cccc(Cl)c1 | -1.13%
O=C(CSc1nnc(-c2cccs2)n1Cc1ccco1)c1ccc2c(c1)OCO2 | 2.71%
CCOC(CNC(=O)C1CCN(S(=O)(=O)c2ccc3nc4c(c(C(=O)O)c3c2)CC(C)CC4)CC1)OCC (centres undefined) | 25.9%
CC1(C(=O)NS(=O)(=O)c2cccs2)CCN1C(=O)Cc1ccc(-c2ccccc2)cc1 (centres undefined) | 40.2% (active)
COc1ccccc1CSc1ncc(-c2ccc([N+](=O)[O-])cc2)[nH]1 | 6.09%
CN(C(=O)CSc1nnc(Nc2ccccc2)s1)C1CCS(=O)(=O)C1 (centres undefined) | 0.39%
COc1ccc(-n2c(SCC(=O)Nc3ccc4c(c3)OCCO4)nnc2-c2ccc(Cl)cc2)cc1 | 6.74%
CC(=O)Nc1cnc(-c2ccc(O)cc2C)cn1 | 1.38%

— PubChem BioAssay AID651821 (The Scripps Research Institute Molecular Screening Center, 2012)
